This passage reports Potency and outcome results from PubChem BioAssay (Tox21).

Each structure is given as a SMILES string. Values joined by “and” are separate entries in the source; they are usually repeats but may differ in a detail not shown here. Equal entries are not always repeated. More than one record can exist for a structure, and the calls need not agree. Active and inactive are the calls of the source. Unless noted, calls follow the shape of the dose curve; as a rule, active = well fitted curve in the direction sought with a large enough effect in the repeat runs; inconclusive = weak or mixed curves; inactive = no such curve, though single readings can be large; an effect the other way counts as inactive or inconclusive.

Assay [1] in a line: qHTS assay to identify small molecule antagonists of the glucocorticoid receptor (GR) signaling pathway - cell viability counter screen (AID 720693). Also: nearly all actives have a fitted effect of over 55% in size. For orientation: Quantitative high-throughput screening tests each substance at several concentrations.
Assay [2] is described as follows: qHTS assay for identifying genotoxic compounds that show differential cytotoxicity against isogenic chicken DT40 cell lines with known DNA damage response pathways - wild type cell line (AID 743012). Also: nearly all actives have a fitted effect of over 60% in size. Also: potency is read from the fitted curve at half-maximal effect. Summed up: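 Quantitative HTS on parental DT40 cells: 40 h compound treatment at 37 C/5% CO2, with viability then determined by CellTiter-Glo luminescence. Values serve as the DNA repair-proficient reference for differential cytotoxicity.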

Assay [3] is described as follows: qHTS assay for identifying genotoxic compounds that show differential cytotoxicity against isogenic chicken DT40 cell lines with known DNA damage response pathways - Rev3 mutant cell line (AID 743014). Also: nearly all actives have a fitted effect of over 55% in size. Also: potency is read from the fitted curve at half-maximal effect.
A short description of assay [4]: qHTS assay for identifying genotoxic compounds that show differential cytotoxicity against isogenic chicken DT40 cell lines with known DNA damage response pathways - Rad54/Ku70 mutant cell line (AID 743015). Also: nearly all actives have a fitted effect of over 60% in size. Also: potency is read from the fitted curve at half-maximal effect.
A short description of assay [5]: qHTS assay to identify small molecule antagonists of the androgen receptor (AR) signaling pathway - cell viability counter screen (AID 743033; also: nearly all actives have a fitted effect of over 45% in size; also: potency is read from the fitted curve at half-maximal effect).
A short description of assay [6]: qHTS assay to identify small molecule antagonists of the androgen receptor (AR) signaling pathway using the MDA cell line - cell viability counter screen (AID 743041; also: nearly all actives have a fitted effect of over 45% in size; also: potency is read from the fitted curve at half-maximal effect). A digest of the protocol:
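Cells were plated at 3,000 per well and left 5 h. Compounds in DMSO were then pinned in, followed by R1881. After 16 h at 37C, CellTiter-Fluor fluorescence gave viability.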

A short description of assay [7]: qHTS assay to identify small molecule antagonists of the thyroid receptor (TR) signaling pathway - cell viability counter screen (AID 743064). Also: nearly all actives have a fitted effect of over 50% in size. Also: potency is read from the fitted curve at half-maximal effect. A digest of the protocol: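 Viability of T3-stimulated (1 nM final) GH3.TRE-Luc cells is measured by CellTiter-Fluor fluorescence after 23.5 h compound exposure at 37 °C plus 30 min reagent incubation.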
Assay [8] can be described thus: qHTS assay to identify small molecule antagonists of the thyroid receptor (TR) signaling pathway (AID 743065). Also: nearly all actives have a fitted effect of over 55% in size. Also: potency is read from the fitted curve at half-maximal effect. Summed up: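 Antagonism measured as loss of luciferase signal in GH3 cells stably carrying a TRE-luciferase reporter, co-treated with compound and T3 (1 nM final) for 23.5 h at 37 C. Viability was read in the same well by CellTiter-Fluor.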
Assay [9] deals with thyroid hormone receptor (rat, GH3 cells). In words: qHTS assay to identify small molecule agonists of the thyroid receptor (TR) signaling pathway (AID 743066; calls by dose curve).
Assay [10] deals with Estrogen receptor (Homo sapiens) (UniProt P03372). In words: qHTS assay to identify small molecule antagonists of the estrogen receptor alpha (ER-alpha) signaling pathway (AID 743069; active = well fitted curve in the direction sought with a large enough effect in the signal ratio in the repeat runs, not every such curve was filed as active; inconclusive = weak or mixed curves, or effect the other way; inactive = no such curve, though single readings can be large or run the other way; the % refers to the signal ratio). A digest of the protocol: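 ER-alpha-UAS-bla GripTite HEK293 line; 2% charcoal-stripped FBS overnight; plated, 4 hr 37C/5% CO2; cpd in DMSO + 17beta-estradiol, 18 hr 37C; LiveBLAzer B/G FRET substrate 2 hr RT; fluorescence intensity.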
Estrogen receptor (Homo sapiens), sequence (P03372 whole entry, looked up): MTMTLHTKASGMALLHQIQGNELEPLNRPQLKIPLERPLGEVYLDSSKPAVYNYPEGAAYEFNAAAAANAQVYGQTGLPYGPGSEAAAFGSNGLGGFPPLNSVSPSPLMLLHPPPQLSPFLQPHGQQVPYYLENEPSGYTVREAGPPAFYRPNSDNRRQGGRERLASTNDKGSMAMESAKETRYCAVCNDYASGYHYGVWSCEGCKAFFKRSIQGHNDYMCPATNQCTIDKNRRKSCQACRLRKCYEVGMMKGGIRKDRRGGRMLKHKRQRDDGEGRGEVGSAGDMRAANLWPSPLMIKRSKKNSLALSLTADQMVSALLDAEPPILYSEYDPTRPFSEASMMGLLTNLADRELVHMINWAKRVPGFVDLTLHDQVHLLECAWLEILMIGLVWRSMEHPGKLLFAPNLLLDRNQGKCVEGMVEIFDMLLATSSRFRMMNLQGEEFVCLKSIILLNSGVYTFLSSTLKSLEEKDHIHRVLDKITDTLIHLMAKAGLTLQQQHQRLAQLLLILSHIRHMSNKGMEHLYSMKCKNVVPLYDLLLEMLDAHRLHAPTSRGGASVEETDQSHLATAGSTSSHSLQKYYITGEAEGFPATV

Assay [11] has the same target. Briefly: qHTS assay to identify small molecule agonists of the estrogen receptor alpha (ER-alpha) signaling pathway (AID 743075; calls by dose curve;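 also: HEK293 GripTite cells with ER-alpha and UAS-driven beta-lactamase reporter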; also: potency is read from the fitted curve at half-maximal effect).
Assay [12] has the same target. In words: qHTS assay to identify small molecule agonists of the estrogen receptor alpha (ER-alpha) signaling pathway using the BG1 cell line (AID 743079). Also: nearly all actives have a fitted effect of over 20% in size. Also: potency is read from the fitted curve at half-maximal effect. The note with it: BG1Luc4E2 cells, ERE-luciferase agonist, 22 h; activation: at 70.3 µM (top of the series).
Assay [13] can be described thus: qHTS assay to identify small molecule antagonists of the estrogen receptor alpha (ER-alpha) signaling pathway using the BG1 cell line (AID 743080; calls by dose curve;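 also: BG1 cells stimulated with 17beta-estradiol alongside compound; nearly all actives have a fitted effect of over 25% in size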; also: potency is read from the fitted curve at half-maximal effect). A digest of the protocol: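 BG1-Luc-4E2 cells (endogenous full-length ER-alpha, 4xERE luciferase) hormone-starved 5 days in charcoal-stripped FBS, plated 4,000/well for 24 h, then compound plus 17beta-estradiol for 21.5 h at 37 C; ONE-Glo luminescence read.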

Assay [14] in a line: qHTS assay to identify small molecule antagonists of the estrogen receptor alpha (ER-alpha) signaling pathway using the BG1 cell line - cell viability counter screen (AID 743081).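 Also: compound given together with 17beta-estradiol as the ER stimulus; nearly all actives have a fitted effect of over 45% in size.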 Also: potency is read from the fitted curve at half-maximal effect.
Assay [15] concerns the target Aromatase (Homo sapiens) (UniProt P11511). In words: qHTS assay to identify aromatase inhibitors (AID 743083). Also: nearly all actives have a fitted effect of over 55% in size. Also: potency is read from the fitted curve at half-maximal effect.
The nature of assay [16]: qHTS assay to identify small molecule antagonists of the estrogen receptor alpha (ER-alpha) signaling pathway - cell viability counter screen (AID 743074; calls by dose curve;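 also: HEK293 cells carrying ER-alpha-UAS-bla reporter stimulated with 17beta-estradiol; nearly all actives have a fitted effect of over 45% in size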; also: potency is read from the fitted curve at half-maximal effect).
For assay [17], the target named is Androgen receptor (Homo sapiens) (UniProt P10275). In words: qHTS assay to identify small molecule antagonists of the androgen receptor (AR) signaling pathway (AID 743035; active = well fitted inhibition curve with a large enough effect in the signal ratio in the repeat runs, not every such curve was filed as active; inconclusive = weak or mixed curves, or effect the other way; inactive = no such curve, though single readings can be large or run the other way; the % refers to the signal ratio). Summed up: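 Cell line: GeneBLAzer AR-UAS-bla GripTite (HEK293). Stimulus: R1881 added after compound. Exposure: 16 h, 37C, 5% CO2. Readout: LiveBLAzer B/G FRET fluorescence after 2 h at room temperature.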
Androgen receptor (Homo sapiens), sequence (P10275 whole entry, looked up): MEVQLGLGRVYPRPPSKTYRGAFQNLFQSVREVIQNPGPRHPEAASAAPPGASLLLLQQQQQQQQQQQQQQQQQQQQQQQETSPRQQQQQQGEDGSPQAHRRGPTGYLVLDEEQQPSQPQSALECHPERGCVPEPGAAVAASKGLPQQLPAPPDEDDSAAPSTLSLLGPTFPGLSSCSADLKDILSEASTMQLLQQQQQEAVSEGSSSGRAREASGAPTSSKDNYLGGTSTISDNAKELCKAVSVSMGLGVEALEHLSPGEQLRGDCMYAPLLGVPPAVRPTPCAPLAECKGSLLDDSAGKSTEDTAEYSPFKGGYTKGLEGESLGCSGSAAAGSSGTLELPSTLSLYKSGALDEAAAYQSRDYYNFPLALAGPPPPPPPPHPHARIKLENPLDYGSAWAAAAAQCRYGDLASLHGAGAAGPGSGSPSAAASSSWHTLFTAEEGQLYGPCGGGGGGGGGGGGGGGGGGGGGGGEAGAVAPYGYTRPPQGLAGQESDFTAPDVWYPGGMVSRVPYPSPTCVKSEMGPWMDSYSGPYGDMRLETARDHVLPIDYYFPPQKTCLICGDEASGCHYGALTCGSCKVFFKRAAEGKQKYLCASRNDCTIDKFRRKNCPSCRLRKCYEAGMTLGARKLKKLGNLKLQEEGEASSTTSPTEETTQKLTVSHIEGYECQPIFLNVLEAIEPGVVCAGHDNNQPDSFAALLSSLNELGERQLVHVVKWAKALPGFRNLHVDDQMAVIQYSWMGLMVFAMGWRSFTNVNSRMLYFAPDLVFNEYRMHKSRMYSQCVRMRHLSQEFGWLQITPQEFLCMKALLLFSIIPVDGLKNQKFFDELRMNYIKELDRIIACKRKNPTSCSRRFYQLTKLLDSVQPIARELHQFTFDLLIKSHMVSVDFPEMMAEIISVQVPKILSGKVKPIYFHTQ

Assay [18] shares this target. Briefly: qHTS assay to identify small molecule agonists of the androgen receptor (AR) signaling pathway using the MDA cell line (AID 743040; also: nearly all actives have a fitted effect of over 20% in size; also: potency is read from the fitted curve at half-maximal effect). A digest of the protocol:
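Cells plated, 5 h at 37C/0% CO2; compound or DMSO pinned; 16 h at 37C; ONE-Glo added; luminescence measured after 30 min at room temperature. Reporter line: MDA-kb2 with MMTV-luciferase responsive to AR and GR.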

The target is the same in assay [19]. In words: qHTS assay to identify small molecule antagonists of the androgen receptor (AR) signaling pathway using the MDA cell line (AID 743042; also: nearly all actives have a fitted effect of over 55% in size). A digest of the protocol: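 Antagonist mode: compounds plus R1881 agonist added to MDA-kb2 AR-luc cells, incubated 16 h at 37C. Luciferase reporter luminescence quantified, with multiplexed CellTiter-Fluor readout for cell viability.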

For assay [20] the target is unchanged. Briefly: qHTS assay to identify small molecule agonists of the androgen receptor (AR) signaling pathway (AID 743036; active = well fitted activation curve with a large enough effect in the signal ratio in the repeat runs, with a control signal flat, not every such curve was filed as active; inconclusive = weak or mixed curves, or effect the other way; inactive = no such curve, though single readings can be large or run the other way; the % refers to the signal ratio). A digest of the protocol: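 Screening used 2,000 AR-bla HEK293 cells per well, treated 16 h at 37C with test compounds in DMSO alongside positive and DMSO-only controls; beta-lactamase activity was then read by LiveBLAzer B/G FRET fluorescence after 2 h at room temperature.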

Aromatase (Homo sapiens), sequence (P11511 whole entry, looked up): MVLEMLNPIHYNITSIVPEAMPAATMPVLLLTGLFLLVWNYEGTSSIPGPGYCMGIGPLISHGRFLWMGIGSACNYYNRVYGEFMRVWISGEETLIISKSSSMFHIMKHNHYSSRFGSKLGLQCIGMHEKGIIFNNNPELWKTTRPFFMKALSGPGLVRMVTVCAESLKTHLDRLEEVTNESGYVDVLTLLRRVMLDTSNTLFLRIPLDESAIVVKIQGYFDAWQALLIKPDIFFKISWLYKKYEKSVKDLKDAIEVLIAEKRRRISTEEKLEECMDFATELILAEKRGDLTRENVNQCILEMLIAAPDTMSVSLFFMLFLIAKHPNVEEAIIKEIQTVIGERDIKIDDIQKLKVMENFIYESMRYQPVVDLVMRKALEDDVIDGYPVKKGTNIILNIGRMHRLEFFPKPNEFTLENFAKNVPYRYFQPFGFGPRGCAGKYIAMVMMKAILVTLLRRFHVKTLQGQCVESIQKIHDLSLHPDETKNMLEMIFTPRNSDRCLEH

In the case of `C1COCO1`, the Potency result in [1], in assay [2], in assay [3], in [4], in assay [5] and in assay [6] was “inactive” each time. Also, the Potency entry in assay [7], in assay [8], in assay [10], in [11], in assay [12] and in assay [13] was “inactive” each time. The Potency result in [14] and in assay [15] was “inactive” throughout. Besides, in assay [9], the outcome was inactive.

On to `CC1=CC(O)CC(C)(C)C1` (configuration not stated), for which the Potency entry in [1], in [2], in assay [3], in [4], in assay [5] and in assay [6] was “inactive” in each case. Further, the Potency result in assay [7], in assay [10], in assay [16], in assay [11], in assay [12] and in [13] was “inactive” throughout. The Potency result in assay [14] and in assay [15] was “inactive” each time. In addition, in assay [9], the outcome was inactive.

In the case of `OCC1CC=CCC1` (configuration not stated), the Potency entry in [1], in [2], in [3], in assay [4], in [5] and in [17] was “inactive” each time. Also, the Potency entry in assay [18], in assay [6], in [19], in assay [8], in [10] and in assay [16] was “inactive” each time. Also, the Potency result in assay [11], in [12], in [13], in assay [14] and in assay [15] was “inactive” each time. Also, the outcome in assay [9] was inactive.

Regarding `CCCCN(CCCC)CCCOC(=O)c1ccc(N)cc1`, the Potency result in assay [1], in assay [5], in assay [6], in [7], in [8] and in [16] was “inactive” each time. Further, the Potency entry in [15] is “inactive”. Besides, the results for the Potency in assay [2], in assay [3] and in assay [4] were 4.52 µM (active), 2.27 µM (active) and 4.52 µM (active), respectively. Moreover, the compound was called inactive in [9].

As for `COCC(O)CO` (configuration not stated), the Potency result in assay [1], in assay [2], in [3], in assay [4], in [5] and in assay [6] was “inactive” each time. In addition, the Potency result in assay [7], in assay [10], in [16], in assay [11], in assay [12] and in assay [13] was “inactive” throughout. In addition, the Potency entry in assay [14] and in assay [15] was “inactive” throughout. Moreover, in assay [9], the compound was called inactive.

As to `CCCCCCCCCCCCCCC[C@H](O)[C@@H](N)CO`, the Potency result in assay [1], in assay [2], in assay [3], in assay [4], in assay [5] and in [17] was “inactive” throughout. Moreover, the Potency result in assay [18], in assay [6], in [19], in assay [10], in [16] and in assay [11] was “inactive” in each case. Also, the Potency result in assay [12], in [13], in assay [14] and in assay [15] was “inactive” throughout. Besides, in assay [9], the outcome was inactive.

Turning to `COC(OC)(C(=O)c1ccccc1)c1ccccc1`, the Potency result in assay [1], in [5], in assay [6], in assay [7], in assay [8] and in [10] was “inactive” each time. For the same compound, the Potency result in [16], in assay [14] and in assay [15] was “inactive” in each case. The Potency was 54.4 µM (active) in assay [2]; 15.3 µM (active) in assay [3]; 48.5 µM (active) in assay [4]; 0.0123 µM [inconclusive] (active) in [11]; 4.32 µM (active) in assay [12]. The call in assay [9] was inactive.

As for `CCCOC(=O)c1ccc(C(=O)OCCC)nc1`, the Potency entry in assay [1], in assay [2], in [3], in [4], in assay [5] and in assay [18] was “inactive” throughout. Besides, the Potency entry in assay [6], in [19], in assay [7], in assay [8], in assay [10] and in [16] was “inactive” in each case. In addition, the Potency entry in assay [11], in assay [12], in assay [13], in assay [14] and in assay [15] was “inactive” throughout. Besides, the call in assay [9] was inactive.

In the case of `CC(=O)Oc1ccc2c(c1)CC[C@@H]1[C@@H]2CC[C@]2(C)[C@@H](O)CC[C@@H]12`, the Potency result in assay [1], in assay [5], in assay [6], in assay [16], in assay [14] and in [15] was “inactive” in each case. The Potency is 29.8 µM (active) in [2]; 26.6 µM (active) in assay [3]; 23.7 µM (active) in [4]; 26.6 µM (active) in [7]; 26.6 µM (active) in [8].

On to `CC1CN(c2cc3c(cc2F)c(=O)c(C(=O)O)cn3-c2ccc(F)cc2F)CCN1` (configuration not stated), for which the Potency result in assay [1], in [2], in assay [3], in assay [4], in [5] and in assay [6] was “inactive” throughout. Also, the Potency entry in assay [7], in [8], in [10], in assay [16], in assay [11] and in [12] was “inactive” throughout. Moreover, the Potency entry in assay [13] and in [15] was “inactive” each time. For the same compound, in assay [9], the call was inactive.

Turning to `CCc1nn(CCCN2CCN(c3cccc(Cl)c3)CC2)c(=O)n1CCOc1ccccc1`, the Potency result in assay [1] and in assay [11] was “inactive” in each case. The Potency was 4.22 µM (active) and 11.9 µM (active) in assay [2]; 7.5 µM (active) in assay [3]; 5.96 µM (active) and 13.3 µM (active) in [4]; 10.7 µM (active) in [5]; 22.1 µM (active) in assay [6]; 10.6 µM (active) and 26.6 µM (active) in assay [7]. Moreover, the Potency in assay [8] was 11.9 µM (active) and 26.6 µM (active); in assay [16], 23.9 µM (active); in assay [13], 7.5 µM (active) and 26.6 µM (active); in assay [14] it was 29.8 µM (active) and inactive; in [15], 29.8 µM (active) and 33.5 µM (active).

Regarding `CC(C)=CC=O`, the Potency result in [1], in [2], in assay [3], in assay [4], in assay [5] and in assay [17] was “inactive” each time. The Potency result in [18], in [6], in assay [19], in assay [7], in assay [8] and in assay [10] was “inactive” each time. For the same compound, the Potency entry in assay [16], in [11], in assay [12], in assay [13], in assay [14] and in assay [15] was “inactive” in each case. Besides, the outcome in [9] was inactive.

For `C[Si]1(C)O[Si](C)(C)O[Si](C)(C)O1`, the Potency result in assay [1], in [2], in assay [3], in [4], in assay [5] and in assay [17] was “inactive” each time. The Potency entry in assay [20], in [18], in assay [6], in [19], in assay [7] and in assay [14] was “inactive” each time. Further, the Potency entry in [15] was “inactive”. For the same compound, in assay [9], the outcome was inactive.

For the compound `CC(=O)Nc1ccccc1C`, the Potency result in assay [1], in [2], in assay [3], in assay [4], in [5] and in assay [6] was “inactive” each time. Besides, the Potency entry in assay [7], in assay [8], in assay [10], in [11], in [12] and in assay [13] was “inactive” in each case. For the same compound, the Potency entry in assay [14] and in assay [15] was “inactive” in each case. The outcome in assay [9] was inactive.

As to `CC(=O)[C@H]1CC[C@H]2[C@@H]3C=CC4=CC(=O)CC[C@@]4(C)[C@@H]3CC[C@]12C`, the Potency result in assay [1], in [5], in assay [6], in [19], in assay [7] and in assay [16] was “inactive” each time. In addition, the Potency result in assay [11], in assay [12], in [13], in assay [14] and in assay [15] was “inactive” throughout. Moreover, the Potency is 4.03 µM (active) in [2], 3.59 µM (active) in [3], 4.52 µM (active) in [4] and 9.02 µM (active) in [18]. The result in [9] was inactive.
